Molecules are shown by their SMILES. Screen size: about 68,000 compounds; about 2,700 (4%) showed an effect of 50% or more. The entries come from a sample that favours strong results as a whole.

This assay concerns Plasmodium berghei. As to the kind of experiment: Screen against P. berghei liver stage (PbLuc), transformed with Luciferase, at 2uM. Format: functional, HepG2. The following applies: tested at 2 uM.
`CC(C)OCCN1CCc2cncnc2C1`: the INHIBITION came to 62.51%.
For the compound `COc1ccccc1C1(CNc2ccc(C(=O)N(C)C)cn2)CC1`, the INHIBITION is on record as 50.61%.
`CNc1cncc(C2CCCN2S(=O)(=O)c2ccc(F)cc2)n1` (configuration not stated): the INHIBITION is 2.8%.
As to `CCC(CC)C(=O)N1CCOC2(COCCN(CC(=O)NC)C2)C1` (configuration not stated), the INHIBITION is 48.52%.
`CC(C)N1CCC(CC(=O)N2CCC(C(O)c3nccn3C)CC2)CC1` (configuration not stated): the INHIBITION was 15.11%.
As to `Cc1cc(NC(=O)NCC(O)c2ccc(F)c(F)c2)n(C)n1` (configuration not stated), the INHIBITION is -12.19%.
The result for `COc1cccc(C(O)CN2CCN(C(=O)c3ccsc3)CC2)c1` (configuration not stated) reads 38.49%; that for `Cn1cc(CN2CCn3cc(CNC(=O)c4cccn4C)nc3C2)cn1`, 16.22%; that for `CN1CCC(C(=O)N2CCCN(c3cccnn3)CC2)C1` (configuration not stated), 45.48%.
As for `Cn1cccc1CN1CCC2(CCCN(C(=O)c3cnccn3)C2)C1` (configuration not stated), the INHIBITION amounted to -30.12%.
Consider `CCN1C[C@H]2C3(CCN(C(C)=O)CC3)CC[C@@]2(C(=O)N(C)C)C1`, for which the INHIBITION is 17.47%.
As for `CNc1ncc(CN(C)C(=O)CCc2cc3n(n2)CCCNC3)cn1`, the INHIBITION was 20.76%.
`CC(Cn1cccn1)NC(=O)NCCN1CCCCCC1=O` (configuration not stated): the INHIBITION was 50.03%.
For `Cc1ccc(NC(=O)C2=CN=S=N2)cc1`, the INHIBITION is reported as 25.51%.
In the case of `Cc1nc(CN2CCO[C@H]3[C@@H](Oc4ccccn4)CC[C@@H]32)cs1`, the INHIBITION was 27.9%.
As to `Cn1ccc(C(=O)N2CCC(c3cc(CCO)n(C)n3)C2)n1` (configuration not stated), the INHIBITION was determined as -14.3%.
As to `CCO[C@H]1CO[C@@]2(CCCN(C(=O)c3ccc(OC)c(F)c3)C2)C1`, the INHIBITION amounted to 52.36%.
As for `COCC1(CNC(=O)[C@@]23CNC[C@@H]2CN(C2CCCC2)C3)CC1`, the INHIBITION worked out at 83.98%.
Consider `CCOC[C@H]1CC[C@H]2[C@H](CCN2C(=O)c2ccncc2F)O1`, for which the INHIBITION is 0.82%.
Consider `Cc1cccc(CN2C[C@@H]3COC[C@]3(CNC(=O)c3ccsc3)C2)n1`, for which the INHIBITION is listed as -26.88%.
On to `CC[C@H]1CN2CC[C@H]1C[C@@H]2CNC(=O)c1ccco1`, for which the INHIBITION turned out to be 9.42%.
For `c1cnc(N2CCCC3(CCN(CC4CCC4)C3)C2)nc1` (configuration not stated), the INHIBITION came out at -20.98%.
For `CC(C)(C)CC(=O)NC[C@H]1OC[C@@H](NCc2ccccn2)[C@@H]1O` the value was 16.43%.
In the case of `COc1ccc(C(=O)NCCN2CCC(c3cccs3)CC2)cc1OC`, the INHIBITION is given as 66.04%.
Consider `Cc1ccnc(N2CCC(OCCN3CCCCC3)C2)n1` (configuration not stated), for which the INHIBITION is 12.29%.
As to `CN(C)C(=O)[C@@H]1C[C@@H]2CCN(Cc3ccncc3)C[C@@H]2O1`, the INHIBITION amounted to 37.6%.
The result for `CO[C@@H]1CC[C@H]2[C@H]1OCCN2Cc1ccc(F)cc1` reads 19.53%; that for `CC(C)c1n[nH]c(C(=O)Nc2ccncc2)c1Br`, 29.37%; that for `Cc1cc(CN2CCc3nc(C(C)C)nc(O)c3CC2)c(C)s1`, 23.7%.
Turning to `CCCc1n[nH]c(C2CN(C(=O)c3cc(F)ccc3OC)CCO2)n1` (configuration not stated), the INHIBITION is -29.94%.
For the compound `Cc1cc(C)n(CCCC(=O)N2CCc3ncc(Cl)cc3C2)n1`, the INHIBITION came to 51.99%.
Regarding `CCn1cnnc1C1CCN(C(=O)Cc2ccc(OC)c(F)c2)CC1`, the INHIBITION is recorded as 77.01%.
Take `Cc1ccc(CN2C[C@H](OCCN(C)C)[C@H]3COC[C@H]32)o1`: the INHIBITION was found to be 15.36%.
With `CC(C)c1cc(C(=O)N2CCC3(CC2)c2ccccc2[C@@H](N)[C@@H]3O)cs1`, the INHIBITION is recorded as 16.28%.
For the compound `COc1no[n+]([O-])c1-c1ccccc1`, the INHIBITION is 32.19%.
In the case of `O=C(Nc1cccnc1)[C@H]1CN(Cc2ccccn2)C[C@H]2OCC[C@@H]12`, the INHIBITION came out at -43.55%.
For `Cc1nccc([C@@H]2C[C@H]3CN(S(=O)(=O)c4ccccc4)C[C@H]3O2)n1` the value was 32.41%.
Consider `O=C(c1cc(-c2ccco2)nc2c(Cl)cccc12)N1CC[C@H]2CNC[C@H]21`, for which the INHIBITION came out at 53.98%.
For the compound `Cc1ccc(CN2CC[C@H]3CO[C@H](CN(C)C)[C@H]3C2)o1`, the INHIBITION amounted to -5.44%.
Turning to `CC1CCN(S(=O)(=O)N2CCC(Oc3cnccn3)CC2)CC1`, the INHIBITION is 52.82%.
For `CCCc1cc(C(=O)N(C)Cc2cccc3ncccc23)n(C)n1` the value was -24.24%; for `CN1CCN(c2ccccc2CNC(=O)CSC(F)(F)F)CC1`, -14.36%; for `CS(=O)(=O)NCc1cnc2n1CCN(Cc1cccnc1)CC2`, 8.36%.
The result for `N#CCCn1cnc2c(F)cc(Br)cc2c1=O` reads -23.16%.
Regarding `O=C(Cc1ccco1)N1C[C@H]2CCC[C@@]2(COCC2CC2)C1`, the INHIBITION is 8.17%.
With `CN(C)c1ncccc1C(=O)N1CCCC1Cn1cccn1` (configuration not stated), the INHIBITION is on record as 7.13%.
Regarding `COCCCN1CCN(C(=O)C(c2cccc(F)c2)N(C)C)CC1` (configuration not stated), the INHIBITION came out at 60.13%.
For `NC(=O)Nc1cccc(CNC(=O)CCCc2ccccc2)c1` the value was 3.01%.
Turning to `CC(C)(O)CN1CCN(C(=O)c2sccc2C#N)CC1`, the INHIBITION turned out to be -29.69%.
For the compound `O=C1COC2(CCN(CC3CC3)CC2)CN1c1cncnc1`, the INHIBITION is listed as -59.44%.
On to `O=C(CC1=CCCCC1)N1CCC(Cn2cc(CCO)nn2)CC1`, for which the INHIBITION came out at -8.21%.
With `Cc1nc(C2CCCN2C(=O)Cc2ccc(F)cc2)nc(O)c1C` (configuration not stated), the INHIBITION came to 46.57%.

The values above are taken from ChEMBL document CHEMBL4513216, “Probing the Open Global Health Chemical Diversity Library for Multistage-Active Starting Points for Next-Generation Antimalarials” (ACS Infect Dis, 2020).
